# Screening results (PubChem)
# Only a selection was taken, and hits are over-represented in it overall.
# Marburg entry inh: blocks Marburg virus binding to or entry into cells | Potency, µM (series often up to 37.8 µM), for inactives: at the highest dose activity change, negative = inhibition, usual class: inhibitors | Marburg virus pseudotyped entry inhibition, cell reporter | hit rate 1.8% among 300,000; calls by dose curve; tested in HEK293 cells; also: potency is read from the fitted curve at half-maximal effect; % is scaled to controls: 0 for no effect and ±100 for the full control effect
# Shiga inhibitor: blocks Shiga toxin action in Vero cells. Vero cells, Shiga toxin protein synthesis inhibition reporter. inhibition, % at 38.7 µM. hit rate 9.2% among 290,000; in the data active = inhibition mostly above about 28%, no sharp cut-off; inactive = mostly below about 43%; also: 0% is about no effect
# VACV Venus inh: vaccinia inhibition (Venus reporter) | Vaccinia virus Venus reporter expression, fluorescence | Potency, µM (doses to about 36.5 µM), for the others: at the highest dose activity change, negative = inhibition, most hits filed as inhibitors | hit rate 0.46% among 330,000 | AID 720580; calls by dose curve; tested in A549 cells; also: potency is read from the fitted curve at half-maximal effect; % is scaled to controls: 0 for no effect and ±100 for the full control effect; nearly all actives have a fitted effect of over 30% in size
# Lassa entry inh: Lassa virus entry inhibition. Lassa virus pseudotype entry inhibition, cell reporter. Potency, µM (top dose mostly 37.9 µM), inactives show at the highest dose activity change, negative = inhibition, usual class: inhibitors. hit rate 1.2% among 300,000. AID 540256; calls by dose curve; tested in HEK293 cells; also: potency is read from the fitted curve at half-maximal effect; % is scaled to controls: 0 for no effect and ±100 for the full control effect; nearly all actives have a fitted effect of over 50% in size
# Cycloheximide cs: counter-screen for Shiga toxin inhibitors: cycloheximide protein synthesis inhibition; max response, %; cell reporter, cycloheximide protein synthesis inhibition counterscreen; AID 2314; hit rate 12% among 300,000; in the data active = max response mostly above about 13%, no sharp cut-off; inactive = mostly below about 14%; also: read at 38.3 µM for the half of the compounds with a filed dose; 0% is about no effect
# VACV mCherry inh: vaccinia inhibition (mCherry reporter). Vaccinia virus mCherry reporter infection, fluorescence. Potency, µM (highest dose often 36.5 µM), for inactives: top-dose activity change, negative = inhibition, most hits filed as inhibitors. hit rate 0.63% among 310,000. AID 720579; calls by dose curve; tested in A549 cells; also: potency is read from the fitted curve at half-maximal effect; % is scaled to controls: 0 for no effect and ±100 for the full control effect; nearly all actives have a fitted effect of over 35% in size
# * marks the source's active call; other numbers are inactive results; i = inactive; u = inconclusive; x = not tested or not shown; + = active, no number; ! = not active in a repeat; [ ] = remark or other dose.
SMILES,Marburg entry inh,Shiga inhibitor,VACV Venus inh,Lassa entry inh,Cycloheximide cs,VACV mCherry inh
CN(C)C(CNC(=O)c1ccc(C2SCCS2)cc1)c1ccccc1 (stereo not given),2%,55*,-10%,4%,35*,-4%
COC(=O)c1ccc(Cl)cc1NC(=O)Nc1nnc(N(C)C2CCCCC2)s1,-1%[46.1 µM],x,-11%,9%[46.1 µM],x,-6%
O=C(Nc1ccc(Cl)cc1)c1ccc2snnc2c1,x,38*,-2%,x,37*,i
Cc1ccsc1CN1CCN(c2ccccn2)CC1,8%,-1,x,u,4,x
CNC(=O)CSc1nc2cc(S(=O)(=O)Nc3ccccc3OC)ccc2o1,13%[46.1 µM],-9,u,7%[46.1 µM],-4,13µM*
CC(C)N1C(=O)S/C(=C/c2ccccc2OCc2ccc(C(=O)O)cc2)C1=O,-7%[46.1 µM],32*,-3%,11%[46.1 µM],20,-6%
NC(=O)[C@@H]1CCCN1C(=O)c1ccc2nc(Cc3ccccc3F)oc2c1,-19%[46.1 µM],16,-1%,28%[46.1 µM],8,i
COc1cccc(C2=NN(C(=O)c3ccco3)C(c3ccco3)C2)c1 (stereo not given),x,72*,x,x,29*,x
CC(=O)Nc1ccc(OC(=O)c2cccs2)cc1,-1%,71*,x,13%,34*,x
CC(C)c1ccc2nc(N)sc2c1,u,64*,-13%,-5%,26*,i
O=C(NC(=S)Nc1ccc(Cl)cn1)c1cccs1,u,99*,-10%,u,63*,x
O=C(c1ccco1)N1CCN(C(=S)NC2CC3CCC2C3)CC1 (stereo not given),-17%[46.1 µM],3,-1%,0%[46.1 µM],-1,-8%
Cn1c(=O)n(CCCc2ccccc2)c(=O)c2c1nc1n2CCN1c1ccc(F)cc1,x,x,-21%,-19%[46.1 µM],x,-25%
Cc1cc(C)n(CC(C)NC(=O)c2cc(COc3ccc(F)c(F)c3)on2)n1 (stereo not given),x,28*,x,x,19*,x
COc1cccc(NC(=O)c2ccc(C(=O)c3ccccc3)o2)c1,u,93*,-12%,13%[46.1 µM],38*,-17%
CCCCCCc1nc2ccccc2c(=O)n1N,u,21,u,u,21,x
CCOc1cc(C=O)ccc1O,x,x,-5%,x,x,-3%
COc1ccc(C(=O)N2CCCC2)cc1S(=O)(=O)N1CCOCC1,14%,-16,-4%,-24%[14.3 µM],2,1%
O=C(CSc1ccccc1)Nc1ccc(-c2nc3ccccc3[nH]2)cc1,u,6,u,-29%,12,-18%
CCCCC(CC)CNC(=O)CN(C)S(=O)(=O)c1cccc2nsnc12 (stereo not given),8%,53*,x,4%,10,x
O=C(NC(=S)Nc1ccccc1N1CCCC1)c1cccs1,x,55*,x,x,51*,x
COc1ccc(/C=C(\C#N)C(=O)NCc2cccs2)cc1OC,1%,-4,-5%,1%,1,-13%
Cc1cc(CNC(=O)CCN2Cc3cc(Cl)ccc3OC(C)C2)nn1C (stereo not given),x,x,-2%,x,x,-5%
CCS(=O)(=O)n1nc(-c2ccco2)nc1SC,-10%,42,x,3%,7,x
c1ccc(CSc2ncnc3ccccc23)cc1,u,18,-12%,-1%,7,i
SMILES,Marburg entry inh,Shiga inhibitor,VACV Venus inh,Lassa entry inh,Cycloheximide cs,VACV mCherry inh
COc1ccc(OCc2nc(N)nc(Nc3ccc(C)cc3)n2)cc1,u,17,-18%,10%,15*,-28%
C=CCc1ccccc1OCC(O)CNC (stereo not given),5%,22,6%,17%,-3,-11%
COc1ccccc1-c1coc2cc(OC(=O)N3CCOCC3)ccc2c1=O,x,101*,x,x,48*,x
COc1cc(/C=C/c2nc3ccccc3c(=O)[nH]2)cc(OC)c1OC,x,48,x,x,28*,x
Cc1ccc(NC(=O)/C=C/c2ccc(Cl)cc2)nc1,-26%[46.1 µM],50*,-15%,1%,22*,-19%
COc1ccc(-c2n[nH]c(C)c2-c2cc(OC)ccc2O)cc1,2%,-26,x,2%,8,x
COc1ccc(/C=C/C(=O)NCCSCc2ccco2)cc1,9%,36,-4%,-12%,17*,-15%
CC1(C(=O)O)COC(c2ccc(Cl)cc2)OC1 (stereo not given),6%[46.1 µM],-4,-7%,-5%,-1,-7%
c1ccc(NC2=Nc3cccc4cccc2c34)cc1,4%[14.2 µM],6,-19%,18%,21*,-28%
CCOC(=O)c1ccc(NS(=O)(=O)c2cc3c(cc2C)n(C)c(=O)c(=O)n3C)cc1,x,x,-1%,2%[46.1 µM],x,-5%
CCOc1cc(/C=N/NC(=O)c2cc(C3CC3)[nH]n2)ccc1O,-6%[46.1 µM],24,-13%,0%,6,-1%
COc1ccc(-c2cnc(SCC(=O)Nc3ccc4c(c3)OCO4)n2Cc2ccco2)cc1,u,25,-14%,u,14*,-24%
Cc1cc(Nc2ccccc2C(=O)O)nc2nc3ccccc3c(=O)n12,24%,-14,x,1%,-1,x
Cc1ccc2nc(-c3ccc(Cl)cc3)c(Cc3ccccc3C(F)(F)F)n2c1,x,x,-12%,x,x,13%
CCOC(=O)c1[nH]c(C)c(C(=O)OC)c1C,u,28,-9%,u,13*,-2%
O=C(c1cnsn1)N1CCOc2ccc(C(O)C(c3ccccc3)c3ccccc3)cc2C1 (stereo not given),x,x,-19%,x,x,-11%
Cc1ccc(O)c(NC(=S)NC(=O)/C=C/c2ccco2)c1,u,67*,-13%,u,47*,-19%
C=C1NN(CC#N)C(=O)N1c1ccc(OCc2ccccc2)cc1,x,x,-8%,x,x,i
CCc1ccc(NC(=O)c2ccc(OC)c([N+](=O)[O-])c2)cc1,u,90*,-16%,-9%,37*,-7%
Cc1cccc(/C=C(\C#N)C(=O)Nc2ccccn2)c1,2%[46.1 µM],-5,-1%,24%[46.1 µM],0,-12%
COc1ccc(Nc2ncc(C(=O)Nc3cccc(Cl)c3)c3ccccc23)cc1,25%[46.1 µM],x,-9%,9%[46.1 µM],x,-8%
O=C(CN1CCN(CC(=O)Nc2ccccc2Cl)CC1)Nc1ccc2c(c1)OCCO2,u,6,-16%,5%,3,-18%
C/C(=N\NC(=O)C(=O)Nc1cccc(Cl)c1C)c1ccncc1,u,-10,0%,-17%,-3,-11%
COCC(C)N=C1NN=C(c2ccc(NC(C)=O)cc2)CS1 (stereo not given),3%[46.1 µM],44,-21%,16%[46.1 µM],22*,u
CC(C)CC(COCc1cccc(Cl)c1)N1CCN(C(=O)c2ccc(C(F)(F)F)cc2)CCC1=O (stereo not given),u,35,-30%,10µM*,-4,i
O=c1c2ccccc2nnn1COc1cccc2ccccc12,x,143*,x,x,45*,x
O=[N+]([O-])c1ccc(-c2nnc(CNC3CCCC3)o2)cc1,4%[46.1 µM],20,-4%,x,13,-10%
CCOC(=O)C1(Cc2cccc(OC)c2)CCCN(C(=O)CNC(C)=O)C1 (stereo not given),u,x,-2%,23%[46.1 µM],38*,i
